Hit rate of the full screen: of about 48,000 compounds, about 13,000 (27%) showed an effect of 50% or more. The list shows a part of the results.

The assay deals with Wolbachia pipientis. The assay is described as follows: Anti-Wolbachia Cell-Based Screen. The class given is functional. Further details: scale not given: in the data most compounds retested in dose-response had high values. The following applies: 5 µM.
As for `Cc1cc(C)c2nc(CN[C@H]3CCCNC3)cc(O)c2c1`, the “Percent Effect” value is 1.45%.
As to `Cc1c(F)cccc1CN1CCn2nc(CNC(=O)N(C)C)cc2C1`, the “Percent Effect” value was 9.061%.
For `Cc1nc(N2CCN(S(C)(=O)=O)CC2)cc(-n2cnc(C)c2C)n1` the value was -12.66%; for `CC(C)NC(=O)c1nc2c(s1)CCCN2Cc1ccccc1`, -9.51%; for `O=C(O)C(F)(F)F.O=C1[C@H]2CN(S(=O)(=O)C3CC3)C[C@H]2CN1Cc1cccnc1`, 124.6%.
In the case of `Cn1c(C(F)(F)F)nn(CCNC(=O)Nc2ccccc2F)c1=O` it was 4.89%; in that of `CCc1nc(CNC(C)(CO)C2CCCCC2)no1` (stereo not drawn), 105.4%.
For the compound `Cc1ccc(S(=O)(=O)NCCCN2CCC(O)CC2)cc1Cl`, the “Percent Effect” value is given as 11.47%.
In the case of `O=C1NC(C(=O)NCc2cccnc2Oc2ccc(F)cc2F)CO1` (stereo not drawn) it was 106.1%; in that of `c1cc(C2CCN(Cc3nc(C4CC4)no3)CC2)[nH]n1`, 45.49%.
In the case of `CCN(CCn1cccn1)Cc1nc(-c2ccccc2F)oc1C` it was 1.604%.
Turning to `Cn1c(CN2CCOCC2)cc(=O)c(O)c1CN1CCCC1`, the “Percent Effect” value stood at 100.1%.
For `Cc1ccc(Br)c(S(=O)(=O)NCc2cnn(C)c2)c1` the value was -6.157%.
In the case of `COCc1cnc2n1CCN(C(=O)c1oc3ccccc3c1C)C2C` (stereo not drawn) it was -7.418%; in that of `COCC(C)NC(=O)NCCc1cccc(OC)c1O` (stereo not drawn), -7.103%; in that of `CN(C(=O)c1cccc(OCC(F)F)n1)c1ccc2c(c1)CCO2`, 3.505%.
In the case of `CCC1=N[C@@]2(CC[C@@H]3CN(Cc4cccc(Cl)c4)C[C@@H]32)C(=O)N1C.O=C(O)C(F)(F)F` it was 95.01%; in that of `CO[C@H]1CN(C(=O)c2ccc3c(c2)OCO3)[C@@H]2COC[C@H]12`, -7.485%; in that of `CC(=O)NCCSCCOc1cccc(Br)c1`, -2.574%.
For the compound `Cc1nc(N(C)C)ncc1C(=O)NCCc1csc(-c2cnccn2)n1`, the “Percent Effect” value is reported as -3.2%.
For `Cc1nccn1-c1cc(CNC(=O)CCNC(=O)C2CCCC2)ccn1` the value was 5.543%.
In the case of `CN(C)C(=O)c1cn[nH]c1C1CCCN1Cc1cncn1C` (stereo not drawn) it was 96.91%.
In the case of `CCOc1ccc(CN(CCOC)C(=O)c2ccncc2Cl)cc1` it was 0.1724%; in that of `Cc1csc(CN(C)C2CCN(c3sccc3C#N)C2=O)n1` (stereo not drawn), 9.47%.
Turning to `CC(C(=O)N(C)Cc1noc(C2CCC2)n1)N1CCc2ccccc2C1` (stereo not drawn), the “Percent Effect” value came out at 96.98%.
With `O=C(CC1CC1)N1C[C@H]2CN(CC3CC3)C(=O)[C@H]2C1`, the “Percent Effect” value is reported as -33.8%.
In the case of `CC(C)=CCN1CCN(C(=O)c2snnc2C)[C@H]2CS(=O)(=O)C[C@H]21` it was -1.087%; in that of `CCCC(N)CNS(=O)(=O)Cc1cccc(C#N)c1.Cl` (stereo not drawn), -1.555%.
In the case of `CCOCCS(=O)(=O)N(CC)Cc1ccc(Cl)s1` it was -4.367%; in that of `CNc1cc(N2CCCC2CNCc2ccccn2)ncn1` (stereo not drawn), -5.969%.
In the case of `CC(C)Oc1ncnc2c1CCN(Cc1ccoc1)CC2.O=C(O)C(F)(F)F`, the “Percent Effect” value is 3.383%.
Turning to `CCOc1ccc(C(=O)N2Cc3cnc(CC(C)C)nc3C2)o1`, the “Percent Effect” value is -22.23%.
For `CC(C)c1nc(CN2CCCCC2)cs1` the value was -7.213%; for `OC1(CN2CCCC2)COCCN(c2ncnc3[nH]ccc23)C1` (stereo not drawn), 7.822%; for `Cn1cc(-c2cc(C(F)F)n3nc(CCC(=O)O)nc3n2)cn1`, 133.7%.
In the case of `O=C(O)C(F)(F)F.O=C([C@@H]1C[C@@H]2CCN(Cc3ccoc3)C[C@H]2O1)N1CCCC1` it was 103.1%; in that of `O=C(NCCc1nnc2n1CCC2)N1CCC2(CCCCC2)C1`, -5.882%.
For `CCCc1cc(=O)[nH]c(-c2cccc(CN3CCCCCC3)c2)n1` the value was 2.31%; for `COC(=O)c1ccc(F)c(Cn2nc(C)cc2C)c1`, -3.045%; for `Cc1ccc(-c2nc(C(=O)N(C)CC(=O)N3CCCC3)cs2)c(C)c1`, 2.536%.
Consider `Cn1ccnc1CN1CCN(CC(=O)NCc2cccs2)CC1`, for which the “Percent Effect” value was 99.27%.
On to `COCCN1CCCC(O)(CN2CCN(c3cc(C)ccn3)CC2)C1=O` (stereo not drawn), for which the “Percent Effect” value was found to be -13.95%.
In the case of `CCOc1ccc(NC(=O)NCc2csc(NC)n2)cc1C` it was -0.8345%; in that of `CC(=O)N1CCN(C(=O)NCc2csc(Br)c2)CC1`, 1.629%; in that of `Cn1c(Nc2cn[nH]c2)c(C#N)c(=O)n(C)c1=O`, -4.688%.
Turning to `CN(C)c1nc(N)nc(CN2CCCC2c2cccs2)n1` (stereo not drawn), the “Percent Effect” value was found to be 99.23%.
For `Cc1noc(C)c1CN(C)C(=O)C1CCCCN1S(C)(=O)=O` (stereo not drawn) the value was -0.5133%; for `Cn1cc(N2CC3(CCN(S(=O)(=O)C4CC4)C3)CC2=O)cn1` (stereo not drawn), -15.9%.
For `Cc1nc2ccc(C(=O)N3CCn4c(nnc4C4CC4)C3)cc2nc1C` the value was 122.4%.
For `Cc1cccc2c1nc1n2[C@@H](CNC(=O)Cc2ccccc2)COC1` the value was -6.284%.
As for `CCn1ccc(NC(=O)CCc2c(C)noc2C)n1`, the “Percent Effect” value came to 94.65%.
For `CC(=O)N1CCC(C)(c2cc(C(=O)NCC3CC3)nc(C)n2)CC1` the value was 107.8%.
For `CS(=O)(=O)NCC1CCCCN1C(=O)c1ccc(Br)s1` (stereo not drawn) the value was -1.817%; for `O=C(Cn1c(=O)nc2n1C(=O)N(c1ccccc1)C2)Nc1ccccc1`, 2.08%; for `CCc1nccc(CN2CCCC(CNC(=O)c3ccccn3)C2)n1` (stereo not drawn), -4.435%.
For `Cc1noc(CCCC(=O)NCC(c2ccco2)N2CCCC2)n1` (stereo not drawn) the value was 1.423%; for `Cl.Cn1ccnc1CNC(=O)c1ccnc(C2CCNCC2)c1`, 112.8%.
For `O=C(O)C(c1ccc2c(c1)OCCO2)N1CCC(N2CCOCC2)CC1` (stereo not drawn), the “Percent Effect” value is listed as 10.3%.
In the case of `O=C(N[C@@H]1CN(Cc2ccoc2)C[C@@H]2CCCO[C@@H]21)C1CCC1` it was 85.36%; in that of `CN(C)CCNC(=O)c1cc2c(s1)CCN2S(C)(=O)=O`, 114.7%; in that of `COCc1cn(C2CCN(C(=O)c3ccc(F)c(C)c3)CC2)nn1`, 14.23%.
In the case of `Cn1ccnc1-c1nccn1-c1cccc(CN2CCCC2)c1` it was -8.491%; in that of `O=C1NCCCc2[nH]c(Cc3cccc(F)c3)nc21`, -0.783%; in that of `CC(C1CC1)N(CC(=O)NCC(F)(F)F)C1CC1` (stereo not drawn), -3.588%.
On to `O=S(=O)(c1ccccc1Cl)N1CCc2nc(C3CCNCC3)ncc2C1`, for which the “Percent Effect” value is listed as -5.628%.
In the case of `COCCNc1cc(C2CCCNC2)ccn1.Cl` (stereo not drawn) it was 131.3%; in that of `Cc1cc(NC(=O)N2CCN(C)CC2C)n(CCC#N)n1` (stereo not drawn), -16.44%; in that of `COc1ncccc1CN1C[C@H]2CCN(c3ccc(C)nn3)C[C@H]2C1.O=C(O)C(F)(F)F`, 107.5%.
In the case of `CC(C)(C)c1ncc(CNCC2CCCN2c2cccnn2)s1` (stereo not drawn) it was 130.1%.
In the case of `Cn1cc(CNCCc2nccs2)c(-c2cccnc2)n1` it was 5.46%.
As to `CCN(CC)Cc1cn2c(n1)CN(C(=O)Cc1ccsc1)CC2.O=C(O)C(F)(F)F`, the “Percent Effect” value came out at 83.51%.
In the case of `CCCC(C)C(=O)N1CCC(c2cc(N3CCOCC3)nc(C)n2)CC1` (stereo not drawn) it was 8.426%; in that of `CC(C)Oc1cc(N2CCN(Cc3ccsc3)C(CCO)C2)nc(N)n1` (stereo not drawn), -3.773%; in that of `COC(=O)C1CCN(C(=O)CN2CCN(c3cccc(C)c3)CC2)CC1`, -8.309%.
For `CCCNC(=O)CCNC(=O)Cc1nc(-c2ccco2)oc1C` the value was -2.58%; for `CC(C)(C)NC[C@@H]1CCC[C@@H]2CN(Cc3csnn3)C[C@@H]21.O=C(O)C(F)(F)F.O=C(O)C(F)(F)F`, 1.989%; for `CN(c1ncc(C(=O)Nc2ccccc2)c(N)n1)C1CCCCC1`, -11.44%.
For `CN1CCCC1c1ccc(C(=O)Nc2c3c(nn2C)CCC3)s1` (stereo not drawn) the value was 105.6%.
As to `CN1CCCN(C(=O)c2cnc(Cc3c(Cl)cccc3Cl)nc2O)CC1`, the “Percent Effect” value is 6.628%.
For `CSCc1nc(CCNC(=O)C2CCCN(C(C)=O)C2)cs1` (stereo not drawn) the value was 1.152%; for `Cc1cc(C(=O)N(Cc2c(C)nn(C)c2C)C(C)C)nc(C)n1`, 12.98%.
For `CS(=O)(=O)C1CCN(S(=O)(=O)c2ccc(F)c(F)c2)CC1` the value was 110.6%; for `CN(C)c1ccc(NC(=O)N2CCc3sccc3C2)cn1`, -14.46%; for `CNS(=O)(=O)CCCN1CCCC1c1noc(C2CC2)n1` (stereo not drawn), -1.215%.
For `COCCN1CCC2(CCN(Cc3nccs3)CC2)C1=O` the value was -0.9039%; for `OC1(CN2CCC(Cc3ncccn3)CC2)CCCCC1`, 116.2%; for `Cc1cnc2n(c1=O)C(CC(=O)NCc1cc(-c3cccs3)on1)CS2` (stereo not drawn), -18.75%.
As to `CN1CCN(C[C@H]2OC[C@@H]3CCN(C(=O)c4cnccn4)C[C@@H]32)CC1.O=C(O)C(F)(F)F.O=C(O)C(F)(F)F`, the “Percent Effect” value amounted to -7.535%.
Turning to `CCc1nc(CC)n(CC(=O)NCc2cccc(C)c2)n1`, the “Percent Effect” value is listed as 86.53%.
For `Cc1cccc(CN2CCCC3(CCN(C4CCSCC4)C3)C2=O)c1` (stereo not drawn) the value was -3.098%; for `CC1=N[C@@]2(CC[C@@H]3CN(S(=O)(=O)CC(C)C)C[C@@H]32)C(=O)N1CC1CC1`, 5.74%; for `O=C1CC(Nc2ccc3nccnc3n2)CN1c1ccccc1` (stereo not drawn), -12.7%.
For `Cn1nc2c(cc1=O)CN(Cc1nc(C(C)(C)C)no1)CC2` the value was 5.069%; for `CC(C)N1CCc2c(c(COc3cccnc3)nn2CC2CC2)C1.O=C(O)C(F)(F)F.O=C(O)C(F)(F)F.O=C(O)C(F)(F)F`, -5.827%.
For `NC(=O)C(NC(=O)COC1CCCCC1)c1ccccc1` (stereo not drawn) the value was -9.016%; for `O=C(CC1CCC2(CC1)CCN(Cc1cccnc1)CC2)N1CC=CC1.O=C(O)C(F)(F)F.O=C(O)C(F)(F)F`, 82.49%; for `COc1ccc(C2=CCN(C(=O)C3CCCN(C(N)=O)C3)CC2)cc1` (stereo not drawn), 7.391%.
As for `CC(Sc1nnc(C2CC2)n1CC(N)=O)c1ccc(F)cc1F` (stereo not drawn), the “Percent Effect” value is -10.03%.
In the case of `COCCOCc1cccc(NC(=O)N2CCCC2c2ccncc2)c1` (stereo not drawn) it was 1.869%; in that of `COc1ccc(CN2C[C@@H]3COC[C@]3(COc3cccnc3)C2)cc1.O=C(O)C(F)(F)F.O=C(O)C(F)(F)F`, 13.03%; in that of `CN1CCC(c2cccc(Cc3ccc(F)cc3)n2)CC1`, -5.274%.
For the compound `CC(C)=CCC/C(C)=C/CC(C)(C)CNCc1ccco1`, the “Percent Effect” value is -15.73%.
For `Cc1ccc2c(ccn2CC(=O)NC[C@@H]2CCCN3CCCC[C@H]23)c1` the value was 4.302%.

Source of the values: ChEMBL document CHEMBL3988442, “University of Dundee, Small-Polar-MMV Screening Library” (2021).
